# This is a sample that favours compounds with a hit; in the whole collection about 10% have one here.
# G9a block – qHTS Assay for Inhibitors of Histone Lysine Methyltransferase G9a; G9a H3K9 monomethylation, AlphaScreen, 2 h; Potency, µM (doses to about 102 µM), for inactives: at the top dose activity, negative = inhibition, actives largely listed as inhibitors; Histone-lysine N-methyltransferase EHMT2 (Homo sapiens), Q96KQ7; 350,000 compounds, 8.8% hits; note: potency is the fitted concentration of half-maximal effect; nearly all actives have a fitted effect of over 75% in size
# Target sequence (Q96KQ7 913-1193 limits assumed): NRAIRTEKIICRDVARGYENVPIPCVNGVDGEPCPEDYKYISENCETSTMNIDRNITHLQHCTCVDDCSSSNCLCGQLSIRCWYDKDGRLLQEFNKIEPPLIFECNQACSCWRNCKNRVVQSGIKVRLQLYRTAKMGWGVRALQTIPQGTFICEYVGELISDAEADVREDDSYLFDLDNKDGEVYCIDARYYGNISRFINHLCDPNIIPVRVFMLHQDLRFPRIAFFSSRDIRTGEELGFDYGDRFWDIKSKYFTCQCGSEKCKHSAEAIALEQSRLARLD
#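 Step 1: enzyme (final 20 nM) with compound, 15 min RT. Step 2: substrate peptide 500 nM and SAM 20 uM, 2 h RT. Step 3: anti-H3K9me1 antibody and AlphaScreen beads, 10 min, then plate read.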
# VDR inh – Inhibitors of the vitamin D receptor (VDR): qHTS. Potency, µM, for inactives: max response, negative = inhibition, most hits filed as inhibitors. Vitamin D3 receptor (Homo sapiens), P11473. VDR-SRC2-3 peptide fluorescence polarization, 2 h. 400,000 compounds, 0.93% hits; note: potency is the fitted concentration of half-maximal effect
#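 Reagent solutions, kept cold and dark, are dispensed first; compounds are then pinned in at 23 nl, plates briefly spun, and incubated 2 h at ambient temperature. Inhibition of VDR–SRC2-3 peptide binding is read by fluorescence polarization.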
# PLK1 PBD block – qHTS for Inhibitors of PLK1-PDB (polo-like kinase 1 - polo-box domain): Primary Screen. Serine/threonine-protein kinase PLK1 (Homo sapiens), P53350. Plk1 PBD binding of FITC phosphopeptide, fluorescence polarization. Potency, µM, inactives show max response, negative = inhibition, hits mostly inhibitors. 360,000 compounds, 2.8% hits; note: potency is the fitted concentration of half-maximal effect; series mostly up to about 57 µM; nearly all actives have a fitted effect of over 65% in size
# Sfp inh – qHTS Assay for Inhibitors of Bacillus subtilis Sfp phosphopantetheinyl transferase (PPTase); AID 1490, 2009; Potency, µM, for inactives: largest response in the series, negative = inhibition, hits mostly inhibitors; Biochemical Sfp PPTase activity, qHTS; 310,000 compounds, 3.5% hits;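 note: the enzyme is Sfp with the accession as filed and its product quenches rhodamine fluorescence; potency is the fitted concentration of half-maximal effect; 0% = enzyme reaction without inhibitor and -100% = no enzyme wells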
#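 Step 1, compound plus 15 nM Sfp-PPTase, 15 min, room temperature. Step 2, add rhodamine-CoA (5 uM) and BHQ-2-YbbR (12.5 uM). Step 3, read 525/598 nm fluorescence at 0 and 30 min.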
# MmCpn inh – Inhibitors of TCP-1 ring complex (TRiC) of Methanococcus maripaludis (MmCpn): qHTS; Potency, µM (highest dose often 76.9 µM), for the others: top-dose activity, negative = inhibition, actives largely listed as inhibitors; purified Mm-Cpn ATPase, ADP Transcreener TR-FRET; 330,000 compounds, 0.031% hits; Chaperonin Mm-Cpn (Methanococcus maripaludis); AID 504842, 2011; note: potency is the fitted concentration of half-maximal effect; nearly all actives have a fitted effect of over 80% in size
#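 Inhibition of chaperonin ATP hydrolysis is measured as reduced ADP production, detected by competitive TR-FRET in which signal falls with ADP. Final enzyme 25 nM and ATP 10 uM, reacted 30 min at 37°C.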
# CCT chaperon mod – High-Throughput Screening for Modulators of Cytosolic Chaperonin Activity; 360,000 compounds, 0.3% hits; activity change, % (concentration not given with the values), hits read low; purified chaperonin ATPase assay, HTRF ADP detection, 30 min; in the data active = activity change below about -30%
#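 Enzyme 40 or 20 nM (batch-dependent) in Tris pH 7.4/KCl/MgCl2/DTT; cpd 76 uM single point; ATP 10 uM; 30 min 37 °C; Transcreener ADP HTRF detection, 30 min RT; ratio 665/615.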
# Active calls of the source: *; ? = inconclusive; . = no result given; ! = not active in a repeat; [ ] = another dose, or the depositor's remark. Unless noted, calls come from the whole dose curve; as a rule, active = well fitted curve in the direction sought with a large enough effect; inconclusive = small, poorly fitted or top-dose-only effect, or another doubt; inactive = no such curve, though single readings can be large; an effect the other way counts as inactive or inconclusive. Unless noted, % is set by controls: 0 for no effect and ±100 for the full control effect.
SMILES,G9a block,VDR inh,PLK1 PBD block,Sfp inh,MmCpn inh,CCT chaperon mod
Cc1ccc(CNC(=O)c2sc3ccc(S(=O)(=O)N4CCCCC4)cc3c2N)cc1,45µM*,.,.,-2%,-16%,.
O=c1[nH]c2ccc(NS(=O)(=O)c3ccc4ccccc4c3)cc2[nH]1,50µM*,-12%,3%,20%,2%,0
Cc1noc(C)c1-c1ccc2ncnc(NCCN3CCOCC3)c2c1,-41%[0.501 µM],-18%,.,-16%,.,.
Cc1ccc(S(=O)(=O)N2CC=C(C(=O)NCc3ccccc3)CC2)cc1,40µM*,-16%,?,-13%,0%,-2
CC(C)c1ccc(OCC(=O)Nc2ccc(S(=O)(=O)Nc3ncccn3)cc2)cc1,11%[59 µM],-12%,.,.,.,.
O=C(O)c1ccc(-c2cccc(Cl)c2)o1,.,-12%,-10%,.,.,-1
CC(C)(C)c1nnc2sc(SCC(=O)N3CCc4ccccc43)nn2c1=O,10%,-12%,27µM*,-3%,2%,0
O=C(CN1C=NS(=O)(=O)c2ccccc21)Nc1ccc(F)cc1,1%[59 µM],15%,.,.,.,.
CCN(CC)c1ccc(NC(=O)CSc2nnc(N)s2)cc1C,56µM*,-2%,-10%,9%,-1%,-1
CC(=O)Nc1ccc(S(=O)(=O)NNC(=O)COc2ccc(Cl)cc2Cl)cc1,50µM*,-9%,-15%,-12%,-3%,2
Cc1cc(C)cc(N2C(=O)CN(Cc3ccccc3)C2=S)c1,28%,-26%,24µM*,1%,-1%,-2
CCOC(=O)Cc1ccc(NC(=O)NC(C)c2c(-n3cccc3)sc(C)c2C)cc1 (stereo not drawn),?,-3%,.,.,.,.
Cc1cccc(-n2c(CNC(=O)c3cccc([N+](=O)[O-])c3C)n[nH]c2=S)c1,11µM*,-19%,-11%,16%,-1%,-2
Cc1cc(O)c(C(C)C)cc1N=Cc1ccc(N(C)C)cc1,.,45µM*,-18%,.,.,-4
CN(C)S(=O)(=O)Nc1ccc(-c2cn3ccsc3n2)cc1,15%[59 µM],-13%,.,.,.,.
COc1ccc(NC(=O)c2sc3nc(-c4cccnc4)ccc3c2N)cc1,.,1%,-18%,-26%,-6%,-1
Cn1c(=O)c2c(ncn2Cc2ccccc2)n(C)c1=O,15%[59 µM],-25%,27µM*,18%,2%[15.4 µM],-2
Cc1cc(C)nc(N(C#N)CN2C(=O)c3ccccc3C2=O)n1,5%[12.7 µM],18%,-16%,89µM*,1%,0
COc1ccc(NC(=O)CSc2nnc(Cc3cccs3)n2-c2ccc(C)cc2)cc1,35µM*,-7%,-4%,6%,-1%,-2
O=C(Nc1nnc(SCCN2CCOCC2)s1)C1CC(=O)N(c2ccccc2)C1 (stereo not drawn),45µM*,-16%,-12%,7%,-3%,-3
COc1ccc(NC(=O)N(Cc2ccco2)C2CCN(C(C)=O)CC2)c(OC)c1,-6%[59 µM],12%,.,.,.,.
O=C(CSc1ccc(-c2ccco2)nn1)NCc1ccccc1,?,-12%,-10%,22µM*,-3%,1
Cc1ccc(C)c(NC(=O)Cn2cc(S(=O)(=O)c3ccc(F)cc3)c(=O)c3cc(F)ccc32)c1,6%[59 µM],-23%,.,.,.,.
COc1ccc(C2Nc3ccccc3NC3=C2C(=O)CC(C)(C)C3)cc1OC (stereo not drawn),11%,3%,-5%,28%,-1%,0
CC(CC(=O)Nc1nnc(CC(C)(C)C)s1)c1ccccc1 (stereo not drawn),40µM*,-22%,?,?,-1%,-1

# High-throughput results as filed in PubChem.
